Reference: PubChem BioAssay (NCI)
This is part of a sample that, as a whole, favours compounds with a hit. Of some 79,000 tested, about 15% had one in any assay. Cut-off read from the data, not from the text of the source: active = growth inhibition above about 70%; inactive = the rest.

What was measured:
[1] = NCI Yeast Anticancer Drug Screen. Data for the rad50 strain (AID 155);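 note: 0% = growth of vehicle-only cultures of the same strain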; details: S. cerevisiae rad50 strain growth inhibition; at 50.0 µM; stronger effect = higher value
Summary of the method: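 Vehicle-treated cultures provide the reference for the growth inhibition reported for compound-exposed, repair-deficient yeast.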

[2] = NCI Yeast Anticancer Drug Screen. Data for the mec2-1 strain (AID 157); details: S. cerevisiae mec2-1 strain, at 50.0 µM, stronger effect = higher value
Summary of the method: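 Vehicle-treated cultures served as reference for growth inhibition of compound-exposed mec2-1 yeast.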

[3] = NCI Yeast Anticancer Drug Screen. Data for the sgs1 mgt1 strain (AID 161);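 note: 0% = growth of cultures given vehicle only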; details: S. cerevisiae sgs1 mgt1 strain, at 50.0 µM, stronger effect = higher value
Summary of the method: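 Mutant yeast exposed to compound; growth scored against vehicle-only wells.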

[4] = NCI Yeast Anticancer Drug Screen. Data for the cln2 rad14 strain (AID 165);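 note: 0% = growth equal to vehicle treated cultures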; details: S. cerevisiae cln2 rad14 strain, at 50.0 µM, stronger effect = higher value
Summary of the method: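 Each compound was tested on cln2 rad14 yeast. Inhibition of growth was calculated against vehicle-exposed controls.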

[5] = NCI Yeast Anticancer Drug Screen. Data for the bub3 strain (AID 167); details: S. cerevisiae bub3 mutant strain, at 50.0 µM, stronger effect = higher value
Summary of the method: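 Mutant yeast screening strain plus compound; vehicle-treated cultures serve as the 0% inhibition reference.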

[6] = NCI Yeast Anticancer Drug Screen. Data for the mlh1 rad18 strain (AID 175); details: S. cerevisiae mlh1 rad18 strain growth inhibition; at 50.0 µM; stronger effect = higher value
Summary of the method: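 Vehicle-treated cultures served as the reference for growth inhibition in a yeast strain carrying DNA damage repair alterations exposed to each compound.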

Measured: growth inhibition

CCOc1c(OC)ccc(C(C)=O)c1O
inactive: [1] -17.8% | [2] -15.2% | [3] -22.1% | [4] -2.35% | [5] 3% | [6] -17.2%

c1cc2c3c(c1)ccc1cccc(c13)C2
inactive: [1] 39.6% | [2] -26.2% | [3] 12.8% | [4] 11.9% | [5] 24.6% | [6] 27.1%

Nc1cccc(C(=O)O)c1C(=O)O
inactive: [1] 19.7% | [2] 15.7% | [3] 25% | [4] -1.7% | [5] -4.2% | [6] 20.9%

CC(C)(C)CC(C)(C)c1ccc2c(c1)NC(C1Nc3cc(C(C)(C)CC(C)(C)C)ccc3O1)O2 (stereo unspecified)
inactive: [1] 8.05% | [2] -5.8% | [3] -4.55% | [4] -4.4% | [5] -2.6% | [6] 10.8%

O=C(Cn1c2c(c3ccccc31)CCCC2)N1CCOCC1
inactive: [1] -19.3% | [2] -29.4% | [3] -14.1% | [4] 5.15% | [5] -23.8% | [6] -19.6%

Cc1cc(Cl)nc2ccc(Cc3ccc(Cl)cc3)cc12
inactive: [1] 16.7% | [2] -2.65% | [3] -5.2% | [4] 11.9% | [5] 11.1% | [6] -10.1%

CN1CCCCC1CCN1CCCCC1 (stereo unspecified)
inactive: [1] -38.9% | [2] -10.2% | [3] -7.8% | [4] -39.5% | [5] -17.9% | [6] 1.3%

Cc1ccc(S(=O)(=O)OCC23CCC(CC2)CC3)cc1
inactive: [1] -30% | [2] -9.85% | [3] -26.2% | [4] -3.5% | [5] 39.6% | [6] -1.2%

c1ccc(-c2cc(-c3ccccc3)c(-c3ccccc3)c(-c3ccccc3)c2)cc1
inactive: [1] 32.1% | [2] 10.1% | [3] 19.4% | [4] 12.4% | [5] -4.1% | [6] 13%

Cc1cccc(C2=N/C(=C\c3ccccc3)C(=O)O2)c1
inactive: [1] 7.15% | [2] 7.5% | [3] 18.8% | [4] 10.8% | [5] 5.75% | [6] 5.35%

O=c1[nH]c2cc(Cl)ccc2nc1/C(=N/Nc1ccccc1)C(O)c1ccco1 (stereo unspecified)
inactive: [1] 19.4% | [2] -15.7% | [3] -4.8% | [4] 5.85% | [5] 7.65% | [6] -54.4%

Cc1ccc(S(=O)(=O)NNC(=O)c2ccc[nH]2)cc1
inactive: [1] -1.5% | [2] -24.2% | [3] -7.85% | [4] 7.65% | [5] 9.9% | [6] 6.35%

NC(=O)c1[nH]c(COCCO)nc1N
inactive: [1] -20.4% | [2] -10.4% | [3] 14% | [4] -14.9% | [5] 7.05% | [6] 22.4%

OCC1CSCC1CO (stereo unspecified)
inactive: [1] 8.6% | [2] 12.8% | [3] -4.7% | [4] 15.3% | [5] 11.7% | [6] 3.5%

N#C/C(=C\c1ccco1)C(=O)c1ccco1
inactive: [1] 19.4% | [2] 15.1% | [3] 28.2% | [4] 13.8% | [5] 38.7% | [6] 34.6%

Cc1nc2nc(NCCCN(C)C)nc(NCCCN(C)C)c2nc1C
inactive: [1] 18.8% | [2] 1.25% | [3] 22.1% | [4] 23.6% | [5] 21.4% | [6] 15.3%

CC(=O)Nc1ccc(C(=O)NN2C(=O)CSC2c2ccc([N+](=O)[O-])cc2)cc1 (stereo unspecified)
inactive: [1] -24.1% | [2] -39.8% | [3] -54.5% | [4] -6.3% | [5] -24.3% | [6] -53.2%

CC1=C/C(=N\NC(=O)c2ccc[n+](C)c2)CC(C)(C)C1
inactive: [1] 18.7% | [2] 2.2% | [3] 6% | [4] 18.4% | [5] -5.4% | [6] 12.2%

C=CCC(C#N)C1=CCCCC1 (stereo unspecified)
inactive: [1] -6.85% | [2] -26.6% | [3] -12.4% | [4] -4.3% | [5] -23.6% | [6] -5.75%

CCCCOC(=O)C1CSSCC(NC(C)=O)C(=O)N1 (stereo unspecified)
inactive: [1] -2.05% | [2] -7.35% | [3] 1.5% | [4] -16.5% | [5] -7.2% | [6] -6.95%

COC1OC(COC(=O)c2ccccc2)C(OC(=O)c2ccccc2)C1NC(C)=O (stereo unspecified)
inactive: [1] 14.1% | [2] 18.7% | [3] 12.7% | [4] 62.1% | [5] 39.1% | [6] 28.4%
